From PubChem BioAssay
UHRF1 binding: UHRF1 methylated DNA binding inhibitors, primary screen, counter-screen for MBD2 inhibitor project, biochemical, TR-FRET, human UHRF1, single concentration | E3 ubiquitin-protein ligase UHRF1 (Homo sapiens), Q96T88 | UHRF1 binding to methylated oligo | inhibition, % at 4.4 µM | 370,000 compounds, 0.75% hits | AID 687016, 2013; in the data active = inhibition above about 21%;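 note: UHRF1 SRA domain binding a hemimethylated CpG hairpin DNA probe; 0% = median of test compound wells and 100% = reference inhibitor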
Target sequence (Q96T88 whole entry, looked up, the tested form may be a part): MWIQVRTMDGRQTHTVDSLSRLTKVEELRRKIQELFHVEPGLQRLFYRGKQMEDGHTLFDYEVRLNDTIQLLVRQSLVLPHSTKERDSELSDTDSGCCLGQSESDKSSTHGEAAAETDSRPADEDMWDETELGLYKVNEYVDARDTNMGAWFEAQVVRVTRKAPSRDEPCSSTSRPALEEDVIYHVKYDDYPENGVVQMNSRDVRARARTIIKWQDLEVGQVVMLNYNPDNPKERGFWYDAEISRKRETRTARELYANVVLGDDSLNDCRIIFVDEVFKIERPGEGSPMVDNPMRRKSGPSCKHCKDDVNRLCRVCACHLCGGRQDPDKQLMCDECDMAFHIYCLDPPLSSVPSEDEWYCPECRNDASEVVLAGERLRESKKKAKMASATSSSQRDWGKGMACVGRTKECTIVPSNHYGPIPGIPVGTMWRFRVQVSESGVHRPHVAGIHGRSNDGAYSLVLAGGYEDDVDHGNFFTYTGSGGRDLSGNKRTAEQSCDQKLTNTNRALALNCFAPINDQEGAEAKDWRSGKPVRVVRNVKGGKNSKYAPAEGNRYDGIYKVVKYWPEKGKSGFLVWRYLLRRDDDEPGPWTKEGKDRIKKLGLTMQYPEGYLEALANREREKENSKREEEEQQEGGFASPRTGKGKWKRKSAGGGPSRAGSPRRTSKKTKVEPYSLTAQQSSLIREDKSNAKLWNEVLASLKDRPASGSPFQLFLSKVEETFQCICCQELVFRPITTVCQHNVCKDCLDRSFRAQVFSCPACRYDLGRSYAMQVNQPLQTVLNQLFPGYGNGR
MBD2 inh: inhibitors of MBD2 binding to methylated DNA, primary screen, biochemical, TR-FRET, DNA-binding domain, human. inhibition, % at 4.4 µM. MBD2 binding to methylated oligonucleotide. Methyl-CpG-binding domain protein 2 (Homo sapiens), Q9UBB5. 370,000 compounds, 0.31% hits; in the data active = inhibition above about 13%
M18AAP inhibitor: PfM18AAP inhibitors, malaria aminopeptidase, primary screen, biochemical, QFRET, recombinant enzyme. AID 1822, 2009. 290,000 compounds, 1.2% hits. H-Glu-NHMec fluorogenic cleavage. inhibition, % at 7.35 µM;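 active = inhibition above the campaign mean inhibition over all tested compounds plus 3 SD, cut at about 28% in these data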;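 note: 0% = plate median of test compound wells and 100% = 2 mM ZnCl2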
PfG6PD inh: PfG6PD enzyme inhibitors, primary screen, biochemical, fluorescence intensity, uHTS; PfGluPho enzyme, NADPH resazurin-diaphorase fluorescence; 350,000 compounds, 0.78% hits; inhibition, % at 20 µM; AID 504690, 2011; glucose-6-phosphate dehydrogenase-6-phosphogluconolactonase (Plasmodium falciparum 3D7);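 active = inhibition reaching at least a set limit at 20 µM in the primary screen, cut at about 59% in these data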;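 note: 0% = DMSO wells with substrate and 100% = DMSO wells lacking glucose-6-phosphate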
PRMT1 inh: PRMT1 methyltransferase inhibitors, primary screen, biochemical, fluorescence polarization; Protein arginine N-methyltransferase 1 (Homo sapiens), Q99873; recombinant PRMT1, activity-based probe fluorescence polarization; inhibition, % at 2.79 µM; 370,000 compounds, 1.3% hits;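 active = inhibition above about 21% made by adding two undisclosed values, limit read from the data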
PRMT1 inh conf: PRMT1 methyltransferase inhibitors, confirmation, biochemical, fluorescence polarization, triplicate. shares compounds with PRMT1 inh. recombinant His-PRMT1, activity-based probe fluorescence polarization. inhibition, % at 2.79 µM. 3,300 compounds, 42% hits;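 active = mean inhibition across replicates above the hit cutoff derived for the earlier primary screen, cut at about 22% in these data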
* marks the source's active call; other numbers are inactive results; / = no result given. In the library only some 3.3% were active in any assay of this set; here they are far more common.

SMILES	UHRF1 binding	MBD2 inh	M18AAP inhibitor	PfG6PD inh	PRMT1 inh	PRMT1 inh conf
COc1ccc(OC)c(C2CC(=O)N3CN(c4cccc(Cl)c4C)CSC3=C2C#N)c1 (stereo not drawn)	-2.3	-0.3	37.7*	83.0*	45.0*	63.8*
Cc1ccc(NC(=O)CCCN2C(=S)NC(C)(C)CC2C)cc1 (stereo not drawn)	0.4	-0.4	-8.2	5.6	-0.7	/
O=C(COC(=O)C12CC3CC(CC(O)(C3)C1)C2)Nc1cccc(Br)c1	4.9	10.6	/	4.6	4.2	/
N#Cc1c(NC(=S)NC(=O)c2ccccc2)sc2c1CCC2	-2.3	2.6	8.3	13.3	11.1	/
O=C(OCc1ccc(CSc2nnc(-c3cccc4ccccc34)o2)cc1)c1ccc(F)cc1	3.3	-2.0	/	/	-4.7	/
CCc1ccc(-c2csc3[n+]2CCN3C(C)=O)cc1	-1.2	1.5	19.0	54.8	71.6*	46.1*
Cn1cc([N+](=O)[O-])c(C(=O)N/N=C/c2cc3c(cc2Br)OCO3)n1	1.9	-1.3	-3.5	22.1	0.2	/
COc1ccccc1C=NNC(=O)C(=O)NN=Cc1ccccc1OC	0.3	3.2	/	-24.0	2.3	/
O=C1CC(N2CCC(Cc3ccccc3)CC2)C(=O)N1CCc1ccccc1 (stereo not drawn)	0.5	0.8	-124.4	-6.7	47.4*	5.5
COc1cc(CNc2ccc3[nH]c(=O)[nH]c3c2)ccc1OCc1ccccc1F	3.2	1.0	-26.0	34.1	29.4*	10.4
Cc1cc(N2CCN(C(=O)OC(C)(C)C)C[C@H]2C)ccc1N1CC[C@@H](O)C1	-4.1	0.0	/	/	61.0*	11.2
Nc1[nH]c(C(=O)c2ccccc2)c(-c2cccnc2)c1C(=O)NCCc1c[nH]c2ccccc12	-1.9	-3.3	/	/	-2.3	/
COC(=O)C1CN(Cc2cn(CCC3OCCO3)nn2)CCS(=O)(=O)N1Cc1ccccc1 (stereo not drawn)	17.2	4.5	/	/	-2.3	/
CCCOc1ccc(-c2c(=O)n(O)c3ccccc3[n+]2[O-])cc1	-6.5	-1.0	-23.6	46.1	32.1*	5.3
CC1(C(=O)Nc2cnc3ccccc3c2)CCN1Cc1ccc(-c2ccccc2)o1 (stereo not drawn)	0.9	4.7	/	/	33.6*	11.2
COc1ccc(CN(C)S(=O)(=O)c2nnc(NC(=O)c3ccccc3OC)s2)cc1OC	-1.7	-2.5	2.2	9.9	-2.7	/
O=C(CC(Nc1ccc(Cl)cc1Cl)C(=O)O)c1ccccc1 (stereo not drawn)	1.4	2.6	-67.3	-7.7	39.0*	2.7
CCCCc1c(O)nc(SCC(=O)NC(C)(C)C)n(-c2ccccc2C)c1=O	-0.1	-3.1	-1.2	-25.0	26.8*	6.3
COc1ccc(CNC(=O)C(C)OC(=O)CO/N=C(\C)c2ccc3c(c2)OCO3)cc1 (stereo not drawn)	0.1	0.1	/	6.6	1.5	/
Cc1occc1-c1nnc(SCC(=O)NCCc2ccccc2)n1Cc1ccccc1	-4.1	-5.0	-10.4	8.1	0.8	/
NC(Cc1c[nH]c2ccccc12)C(=O)NCc1ccco1 (stereo not drawn)	0.0	0.9	0.8	-7.1	-0.7	/
CN(C)c1ccc(NC(=S)NC(=O)/C=C/c2ccco2)cc1	0.9	1.5	21.3	12.9	27.3*	-0.5
CN(C)c1ccc(/C=N/N2C(=N)N(c3ccccc3)C(=S)C2=Nc2ccccc2)cc1	/	/	4.3	/	/	/
CCOc1ccc(N2CSC3=C(C#N)C(c4ccco4)CC(=O)N3C2)cc1 (stereo not drawn)	67.0*	28.7*	32.7*	3.9	70.9*	70.4*
NC(=O)SCC(=O)Nc1ccc(Cl)cc1	-4.8	-4.8	24.8	11.7	65.2*	87.6*
SMILES	UHRF1 binding	MBD2 inh	M18AAP inhibitor	PfG6PD inh	PRMT1 inh	PRMT1 inh conf
Cc1ccc(S(=O)(=O)c2c(N)n(Cc3ccco3)c3nc4ccccc4nc23)cc1C	-7.7	2.7	1.6	23.8	27.6*	6.4
O=S(=O)(O)c1cc(O)ccc1O	1.1	-3.2	/	15.9	8.6	/
O=C(NN1C(=O)/C(=C/c2ccc(O)c([N+](=O)[O-])c2)SC1=S)c1ccccc1Cl	-1.3	-9.3	9.0	5.1	27.8*	14.5
CC(=O)Nc1ccc(SCC(=O)Nc2ccc(Cl)cn2)cc1	-0.7	-0.8	3.9	4.1	28.5*	37.1*
CCCCOc1ccc(C(=O)Nc2ccc(N3CCN(C(C)=O)CC3)cc2)cc1	10.3	5.4	-7.2	-7.3	6.7	/
COCc1cc(N2CCN(C(=O)OC(C)(C)C)C[C@H]2C)ccc1N1CC[C@H](O)C1	-4.7	-4.9	/	/	60.5*	1.4
Cc1ccc(/C=c2\sc3n(c2=O)CN(c2ccc(Br)cc2)CN=3)o1	-5.4	0.1	28.8*	34.5	36.5*	5.4
O=C(N/N=C/c1c(O)n(Cc2ccco2)c(=O)[nH]c1=O)c1ccccc1	33.6*	-4.5	7.5	-16.0	33.2*	-0.2
CC(CSc1n[nH]c(=S)s1)c1ccccc1 (stereo not drawn)	-1.7	-7.1	/	35.8	40.7*	73.8*
CCc1nnc(NC(=O)c2cc(-c3ccco3)nc3ccccc23)s1	18.2	10.1	5.6	-0.9	25.6*	11.7
C[C@@H]1CN([C@H](C)CO)C(=O)c2cc(Br)cnc2O[C@H]1CN(C)C(=O)c1ccc(F)cc1	3.8	1.8	/	/	-5.6	/
Cc1ccc(C(=O)NC2CCCC2)cc1S(=O)(=O)N1CCCCC1	0.5	-2.3	-0.4	8.2	-6.2	/
Cc1ccccc1C(=O)NNC(=S)NC(=O)COc1ccccc1	4.8	3.2	-55.4	3.8	43.8*	9.1
CCCCCCCCNS(=O)(=O)CC1NCc2cc(OC)ccc21 (stereo not drawn)	-5.3	2.0	/	/	3.4	/
Cc1nc2scc(C)n2c(=O)c1S(=O)(=O)N1CCN(c2ccccn2)CC1	-1.6	-3.8	8.1	17.0	-1.6	/
COc1cc(/C=C2\C(=O)NN(c3ccc(C)cc3)C2=O)cc([N+](=O)[O-])c1O	-2.4	-3.8	-0.6	0.0	29.7*	8.7
CC(NC(=O)c1ccccc1F)c1nnc(SCC(=O)NC2=NCCS2)n1C (stereo not drawn)	-0.9	-1.5	4.2	5.6	-0.4	/
COc1cccc(-n2c(=S)sc3c(=O)n(-c4ccccc4OC)c(=S)[nH]c32)c1	0.0	-5.4	4.7	39.1	82.3*	20.5
COc1ccc(CCN2C(=O)CC(NCCc3ccc(S(N)(=O)=O)cc3)C2=O)cc1OC (stereo not drawn)	-0.6	-4.0	-125.0	-8.7	41.5*	1.4
